Shown are actives, neighbours in structure and some others; about 9.2% of the full set was active somewhere.
SMN2 splice up – enhancers of SMN2 splice variant expression. 210,000 tested, 2.8% active. HEK293 SMN2-luciferase splicing reporter, luminescence, 30-36 h. Potency, µM (doses to about 46.1 µM), hits mostly activators; note: nearly all actives have a fitted effect of over 55% in size
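HEK293 cells carry an SMN2 […]–luciferase reporter in which exon 7 inclusion puts luciferase in frame. Cells were plated 10-12 h before compound addition, then incubated 30-36 h at 37C. ONE-Glo luminescence was read; sodium butyrate at 4.5 mM final served as control.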
FLuc modulator – counter-screen for miR-21 project: firefly luciferase inhibitors or activators; P08659; purified FLuc, Km substrates, luminescence inhibition; Potency, µM (doses to about 57.5 µM), hits mostly inhibitors; 360,000 tested, 6.9% active; AID 588342; note: nearly all actives have a fitted effect of over 55% in size
Target sequence (P08659 whole entry, looked up): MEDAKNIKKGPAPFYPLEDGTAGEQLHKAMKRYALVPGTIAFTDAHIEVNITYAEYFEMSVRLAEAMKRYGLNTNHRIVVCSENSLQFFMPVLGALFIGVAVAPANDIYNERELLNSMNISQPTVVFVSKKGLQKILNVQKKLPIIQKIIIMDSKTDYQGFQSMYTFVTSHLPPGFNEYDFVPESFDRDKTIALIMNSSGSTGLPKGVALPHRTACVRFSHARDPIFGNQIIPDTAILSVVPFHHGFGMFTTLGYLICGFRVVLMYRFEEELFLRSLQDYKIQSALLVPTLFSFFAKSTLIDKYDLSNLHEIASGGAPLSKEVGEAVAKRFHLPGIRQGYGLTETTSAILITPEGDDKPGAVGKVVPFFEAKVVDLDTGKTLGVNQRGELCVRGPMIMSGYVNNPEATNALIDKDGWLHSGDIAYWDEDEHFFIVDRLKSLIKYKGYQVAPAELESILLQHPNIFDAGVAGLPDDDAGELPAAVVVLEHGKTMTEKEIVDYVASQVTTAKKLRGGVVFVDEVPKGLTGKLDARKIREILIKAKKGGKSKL
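Purified P. pyralis luciferase, 10 nM final, with Km-level 10 uM D-luciferin and 10 uM ATP in 50 mM Tris acetate pH 7.5, 10 mM Mg acetate, 0.01% Tween-20, 0.05% BSA; 6-point qHTS titration about 60 µM downward; luminescence read.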
ELG1 repair inh – inhibitors of ELG1-dependent DNA repair in HEK293T cells. HEK293T ELG1-luciferase reporter, luminescence, 16 h; DNA damage induced by 5-fluorouridine. 330,000 tested, 2.3% active. AID 504467. Potency, µM (top dose mostly 46.1 µM), usual class: inhibitors; note: nearly all actives have a fitted effect of over 55% in size
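HEK293T cells expressing luciferase-tagged ELG1 (2,000/well) received 5-Fluorouridine plus compound or DMSO for 16 hr at 37 °C. Luciferase was read by ONE-Glo luminescence after 30 min at room temperature.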
NPC1 promoter act – NPC1 promoter activation; Huh7 NPC1 promoter luciferase reporter, 24 h; Potency, µM (series often up to 9.22 µM), usual class: activators; 320,000 tested, 2.4% active; AID 485313; note: nearly all actives have a fitted effect of over 60% in size
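Cells: Huh7 expressing luciferase under the NPC1 promoter, 1500/well. Seeded 2 h, compound added, incubated 24 h at 37 °C. Luciferase reagent, 10 min ambient, then luminescence.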
ELG1 genotox – inducers of genotoxicity in HEK293T ELG1-luciferase cells. HEK293T ELG1-luciferase reporter, luminescence, 16 h. Potency, µM (doses to about 46 µM), most hits filed as activators. 330,000 tested, 1.3% active. AID 504466; note: nearly all actives have a fitted effect of over 60% in size
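Quantitative HTS format in 1536-well plates. HEK293T ELG1-luciferase reporter cells receive test compound and are incubated 16 hr at 37 °C, 5% CO2; ONE-Glo added, 30 min room temperature, then luminescence read.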
Rab9 prom act – Rab9 promoter activation. Huh7 Rab9 promoter-luciferase reporter, luminescence, 24 h. Potency, µM (highest dose often 9.22 µM), hits mostly activators. 320,000 tested, 2.8% active; note: nearly all actives have a fitted effect of over 60% in size
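Huh7 reporter line, Rab9 promoter upstream of luciferase. Compound exposure 24 h at 37 °C in reduced-serum medium with 10% FBS. Read-out: luminescence.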
A number is an active result; [ ] = dose if it differs, or a comment. Calls come from the whole dose curve; as a rule, active = well fitted curve in the direction sought with a large enough effect; inconclusive = small, poorly fitted or top-dose-only effect, or another doubt; inactive = no such curve, though single readings can be large; an effect the other way counts as inactive or inconclusive.

`CCNC(=O)C(=O)NCC(c1ccc2c(c1)OCO2)N1CCOCC1` (centres undefined) gave FLuc modulator inactive, ELG1 repair inh inactive, NPC1 promoter act inactive, ELG1 genotox inactive and Rab9 prom act inactive.
O=S(=O)(c1ccccc1)n1nc(-c2ccco2)nc1NCc1ccccc1 was read as SMN2 splice up inconclusive and FLuc modulator inactive.
`O=C(Nc1cccc(Cl)c1)c1cc(-c2ccccc2)on1` gave FLuc modulator 1.51µM.
`COc1ccc2c(c1)O[C@@H](c1ccc3c(c1)OCO3)[C@H](O)C2=O` gave SMN2 splice up 20µM.
Screening COc1cc(/C=N/N=C2/C(=O)Nc3ccccc32)ccc1O returned SMN2 splice up inactive[1.84 µM], FLuc modulator 6.7µM, ELG1 repair inh inconclusive, NPC1 promoter act inactive, ELG1 genotox inconclusive and Rab9 prom act inactive.
S=C(NCCc1ccccc1)NCc1cccs1 was read as SMN2 splice up 10µM, FLuc modulator inconclusive, ELG1 repair inh inconclusive, NPC1 promoter act inconclusive, ELG1 genotox inconclusive and Rab9 prom act inconclusive.
COc1ccc(/C=C/C(=O)c2ccc(OC)cc2OC)c(OC)c1 was read as FLuc modulator 19µM, ELG1 repair inh inconclusive, NPC1 promoter act inactive, ELG1 genotox inactive and Rab9 prom act inactive.
`CC1CCN(C2=NC(=O)/C(=C/c3cn(-c4ccccc4)nc3-c3cccc(S(=O)(=O)N(C)C)c3)S2)CC1` gave SMN2 splice up inactive, FLuc modulator 2.7µM, ELG1 repair inh 5.2µM, NPC1 promoter act inactive, ELG1 genotox inactive and Rab9 prom act inconclusive.
Screening COc1ccc(C2=NO[C@@](CC(=O)O)(C(=O)Nc3ccc4c(c3)OCCO4)C2)cc1 returned FLuc modulator inactive, ELG1 repair inh inactive, NPC1 promoter act inactive, ELG1 genotox inactive and Rab9 prom act inactive.
COC(=O)[C@H](C(C)C)N(Cc1ccccc1)S(=O)(=O)CCN1CCN(c2ccccc2)CC1 was read as ELG1 repair inh inconclusive and ELG1 genotox inactive.
Screening Clc1ccc(-c2nc3cc(CN4CCCCC4)ccc3o2)cc1 returned FLuc modulator 11µM, ELG1 repair inh inconclusive, NPC1 promoter act 1.8µM, ELG1 genotox inconclusive and Rab9 prom act 2.8µM.
For O=C(/C=C/c1ccccc1)c1ccccc1 the results were SMN2 splice up inactive, FLuc modulator 2.4µM, ELG1 repair inh inconclusive, NPC1 promoter act inactive, ELG1 genotox inconclusive and Rab9 prom act inactive.
COc1ccc(-c2nnc(SCC(=O)c3ccc[nH]3)o2)cc1 was read as SMN2 splice up 8.91µM, FLuc modulator 4.26µM, ELG1 repair inh inconclusive, NPC1 promoter act 3.16µM, ELG1 genotox inconclusive and Rab9 prom act 1.58µM.
Cc1cc(NS(=O)(=O)c2ccc(NC(=O)c3cc(-c4cccnc4)nc4ccc(Cl)cc34)cc2)no1 was read as SMN2 splice up inactive, FLuc modulator inactive, ELG1 repair inh inactive, NPC1 promoter act inactive, ELG1 genotox inactive and Rab9 prom act inactive[1.84 µM].
Screening COC(=O)c1sccc1NC(=O)CSCCc1ccccn1 returned SMN2 splice up inactive, FLuc modulator inactive, ELG1 repair inh inactive, NPC1 promoter act inactive, ELG1 genotox inactive and Rab9 prom act inactive.
Screening Cc1cccc(Cn2c(SCc3ccc(C(=O)NCCc4ccccc4)cc3)nc3cccnc32)c1 returned FLuc modulator inactive.
Screening COc1ccc(-c2nc(C)c(C(C)=O)n2O)cc1[N+](=O)[O-] returned SMN2 splice up inactive, FLuc modulator 16.9µM, ELG1 repair inh inconclusive, NPC1 promoter act inactive, ELG1 genotox inactive and Rab9 prom act inactive.
O=C(c1ccc(OC(F)(F)F)cc1)c1ncc[nH]1 was read as FLuc modulator inconclusive, ELG1 repair inh inconclusive, NPC1 promoter act inconclusive, ELG1 genotox inconclusive and Rab9 prom act 3.5µM.
Screening CC(C)=NNc1ncnc2nc[nH]c12 returned SMN2 splice up inactive[9.22 µM].
For O=C(CSc1ncccn1)Nc1ccc2c(c1)OCO2 the results were ELG1 repair inh inconclusive and ELG1 genotox inactive.
`Cc1ccc(-c2cc(C(=O)Nc3nccs3)c3ccccc3n2)c(C)c1` gave SMN2 splice up inactive, FLuc modulator inactive, ELG1 repair inh 13µM, NPC1 promoter act inactive, ELG1 genotox inactive and Rab9 prom act inactive.
`CC1CCn2c(nc3cc(C(=O)NCc4ccc(F)cc4)ccc32)C1` (centres undefined) gave FLuc modulator inactive.
Screening COC(=O)C1C(=O)OC(C)(C)C1C(C)C(=O)c1ccccc1 (centres undefined) returned SMN2 splice up inactive, FLuc modulator inactive, ELG1 repair inh inactive, NPC1 promoter act inactive, ELG1 genotox inactive and Rab9 prom act inactive.
`COC(=O)/C(=N/Nc1ccccc1OC)N1CCCc2ccccc21` gave FLuc modulator inactive, ELG1 repair inh inactive, NPC1 promoter act inactive, ELG1 genotox inactive and Rab9 prom act inactive.
Screening COc1ccc(NC(=O)c2cc3ccccc3cc2O)cc1 returned FLuc modulator 0.953µM, ELG1 repair inh inconclusive, NPC1 promoter act 2.24µM, ELG1 genotox inconclusive and Rab9 prom act 2.24µM.
`O=c1c2ccccc2c(/C=N/c2n[nH]c(CCCO)n2)c(O)n1-c1ccccc1Cl` gave SMN2 splice up inactive, FLuc modulator 16.9µM, ELG1 repair inh inactive, NPC1 promoter act inactive, ELG1 genotox inactive and Rab9 prom act inactive.
Screening COc1ccccc1Cn1c(C(C)C)nc2ccccc21 returned FLuc modulator inactive, ELG1 repair inh inconclusive, NPC1 promoter act inactive, ELG1 genotox inactive and Rab9 prom act inactive.
CC(=O)c1cccc(NC(=O)c2cc(-c3ccc4c(c3)OCCO4)on2)c1 was read as FLuc modulator 0.15µM.
For CC(=O)Nc1cccc(NC(=O)c2cc(-c3cccnc3)nc3ccc(Br)cc23)c1 the results were SMN2 splice up inactive, FLuc modulator inconclusive, ELG1 repair inh inconclusive, NPC1 promoter act inactive, ELG1 genotox inactive and Rab9 prom act inactive.
Screening COc1ccccc1NC(=O)N(Cc1nnc2n1CCCCC2)c1ccc(F)cc1 returned FLuc modulator inactive.
